Bioassay records as filed in PubChem.
tim23-1 inh: growth inhibitors of tim23-1 mutant yeast, primary screen, luminescence, uHTS; S. cerevisiae tim23-1 growth, BacTiter-Glo luminescence, 24 h; inhibition, % at 20 µM; hit rate 1.3% among 330,000;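 active = growth inhibition of the mutant yeast at or above 50%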;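 note: temperature-sensitive mutant grown at 25 °C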
PfHsp90 yeast 2: growth inhibition of PfHsp90-expressing yeast, primary screen, antimalarial PfHsp90 inhibitor project, S. cerevisiae, BacTiter-Glo luminescence, single point, set 2 | inhibition, % at 9.4 µM | BacTiter-Glo ATP, 48 h; yeast lacking PDR1 and PDR3 efflux regulators | hit rate 0.32% among 310,000 | AID 504621, 2011;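 active = every replicate shows inhibition above about 80%, whatever the replicate mean, limit read from the data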
SKKanGAS inh: S. pyogenes SKKanGAS growth inhibitors in kanamycin, primary screen, streptokinase expression inhibitor project, SKKanGAS strain, BacTiter-Glo luminescence | 6 h | inhibition, % at 7.5 µM | hit rate 1.3% among 300,000;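 active = mean replicate score, as percent of positive control median, at least 50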;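 note: strain carries kanamycin resistance gene driven by streptokinase promoter and grows in 40 µg/ml kanamycin; loss of luminescence reflects streptokinase promoter inhibition or plain growth inhibition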
NALP3 yeast inh: NALP3 inflammasome inhibitors in reconstituted yeast, primary screen, luminescence, uHTS; Yeast reconstituted NLRP3/ASC/caspase-1, beta-gal luminescence, 24 h; AID 2825, 2010; hit rate 0.39% among 330,000; inhibition, % at 10 µM;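 active = inhibition of 50% or more; inactive = inhibition below 50%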
TIM10 inh: growth inhibitors of isogenic TIM10 control yeast, primary screen, counter-screen for tim10-1 yeast inhibitor project, luminescence, uHTS. S. cerevisiae TIM10 strain growth, BacTiter-Glo luminescence, 24 h. inhibition, % at 10 µM. hit rate 1.4% among 330,000;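 active = inhibition of 40% or more at the single tested concentration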;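 note: wild-type TIM10 isogenic control strain grown at permissive 25 °C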
tim10-1 inh: growth inhibitors of tim10-1 mutant yeast, primary screen, luminescence, uHTS. S. cerevisiae tim10-1 ts strain growth, BacTiter-Glo, 24 h. inhibition, % at 20 µM. hit rate 2.2% among 330,000. AID 463190, 2010;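 active = inhibition of at least 40%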;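 note: mutant grown at 25 °C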
tim10-1 conf: growth inhibitors of tim10-1 mutant yeast, confirmation, single concentration, luminescence, S. cerevisiae; inhibition, % at 20 µM; hit rate 56% among 7,400; shares compounds with tim10-1 inh; S. cerevisiae tim10-1 ts strain growth, BacTiter-Glo, 24 h; AID 463213, 2010;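 active = inhibition of yeast growth at or above a set limit in either of two repeat tests at 20 µM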;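 note: tim10-1 mutant grown at permissive 25 °C to find synthetic lethal compounds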
TIM10 conf: growth inhibitors of wild-type TIM10 yeast, confirmation, counter-screen for tim10-1 synthetic lethality project, single concentration, luminescence, S. cerevisiae. shares compounds with TIM10 inh. S. cerevisiae tim10 strain growth, BacTiter-Glo luminescence, 24 h. inhibition, % at 10 µM. hit rate 63% among 4,600;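 active = inhibition of yeast growth at or above a set limit in either of two replicates at 10 µM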; note: this counterscreen used the strain with wild-type TIM10
tim23-1 conf: tim23-1 mutant yeast growth inhibitors, confirmation, luminescence, single concentration. shares compounds with tim23-1 inh. S. cerevisiae tim23-1 growth, BacTiter-Glo luminescence, 24 h. inhibition, % at 20 µM. hit rate 83% among 4,400;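 active = inhibition above about 39% in either of two replicate wells at 20 µM, limit read from the data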;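 note: temperature-sensitive tim23-1 mutant grown at 25 °C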
Each line names hits and unclear results; the compound was inactive in the other large screens (follow-up assays come after a bar, where shown). Only some compounds are listed: those with a hit (about 4.6% of all), similar ones and a draw of the others.

O=C(NC(=S)Nc1cccc(C(F)(F)F)c1)c1ccc2nonc2c1	tim23-1 inh 55.7, tim10-1 inh 50.7 (no result: PfHsp90 yeast 2) | tim10-1 conf inactive | tim23-1 conf 63.0
CCOC(=O)C1=C(CSc2nc(CC)c(C)cc2C#N)OC(N)=C(C#N)C1c1ccc(OC)cc1 (stereo unspecified)	tim23-1 inh 53.9, tim10-1 inh 40.9 (no result: PfHsp90 yeast 2) | tim10-1 conf inactive | tim23-1 conf 61.4
CCOC(=O)N1CCN(C(=O)CSCc2ccc(Br)cc2)CC1	none
O=C(Cc1csc(NC(=O)c2ccc(F)cc2)n1)NO	none
Cc1ccc(NC(=O)C2CC(=O)N/C(=N/N=C/c3ccco3)S2)cc1C (stereo unspecified)	none
O=c1[nH]c2ccccc2nc1-c1ccccc1	none
CCCC1CCC(c2ccc(C(N)=O)cc2)CC1 (stereo unspecified)	none
Clc1ncnc2scc(-c3ccc(Br)cc3)c12	tim23-1 inh 50.1 | tim10-1 conf inactive | tim23-1 conf 51.8
Nc1nonc1-n1nnc(C(=O)N/N=C/c2ccc(Cl)cc2Cl)c1CN1CCCCC1	none
O=C(Nc1ccc(N2CCN(C(=O)c3cccs3)CC2)cc1)c1ccc([N+](=O)[O-])o1	tim23-1 inh 71.2, TIM10 inh 71.6, tim10-1 inh 71.7 | tim10-1 conf 74.4 | TIM10 conf 77.2 | tim23-1 conf 85.0
CCc1ccccc1NCC(=O)Nc1ccc(Cl)c(C(F)(F)F)c1	tim23-1 inh 51.7, TIM10 inh 47.9, tim10-1 inh 68.3 | tim10-1 conf 54.2 | TIM10 conf inactive | tim23-1 conf 57.1
Cc1ccc2occ(C(=O)c3ccco3)c(=O)c2c1	tim23-1 inh 70.9, TIM10 inh 49.4, tim10-1 inh 42.0 | tim10-1 conf inactive | TIM10 conf inactive | tim23-1 conf 51.1
Cc1noc(C)c1COc1ccccc1C(=O)N(C)Cc1ccc(F)cc1	none (no result: PfHsp90 yeast 2, SKKanGAS inh)
Cc1ccc(NC2=NCC(=O)N2C2CCCC2)c(C)c1	none
COc1ccc(-c2nc(-c3ccccc3)c(-c3cc([N+](=O)[O-])ccc3C)[nH]2)cc1O	tim23-1 inh 52.8, tim10-1 inh 43.6 | tim10-1 conf 36.4 | tim23-1 conf 58.0
CCOC(=O)/C(=C\c1ccc(Cl)cc1)c1nc2sc(C)c(C)c2c(=O)[nH]1	tim23-1 inh 71.9, TIM10 inh 44.3, tim10-1 inh 48.3 | tim10-1 conf 49.2 | TIM10 conf inactive | tim23-1 conf 61.4
CCc1nn(CC(=O)N2CCCCCC2)c(=O)c2cc3ccccc3n12	none
N#C/C(=C(/O)CSc1ccccn1)c1nc2ccccc2s1	none
O=C(N/N=C/c1ccccn1)c1sc2ccccc2c1Cl	tim23-1 inh 75.7, tim10-1 inh 47.6 | tim10-1 conf 41.0 | tim23-1 conf 63.8
FC(F)(F)c1cccc(NC(=S)Nc2ccc(Cl)c(Cl)c2)c1	tim23-1 inh 85.8, SKKanGAS inh 96.3, TIM10 inh 75.6, tim10-1 inh 72.9 | tim10-1 conf 82.0 | TIM10 conf 73.3 | tim23-1 conf 89.8
COc1ccc(CCNc2ccc(C(CC(N)=O)NC(=O)c3cc(C)cc(C)c3)cc2[N+](=O)[O-])cc1 (stereo unspecified)	none
CC1OC(Oc2c(-c3cc(O)c(O)c(O)c3)oc3cc(O)cc(O)c3c2=O)C(O)C(O)C1O (stereo unspecified)	none
O=C(N/N=C/c1ccccc1O)NC12CC3CC(CC(C3)C1)C2	tim23-1 inh 71.3, SKKanGAS inh 83.8, tim10-1 inh 44.4 | tim10-1 conf 36.5 | tim23-1 conf 67.8
Cc1csc(NC(=O)C2CCCN(S(=O)(=O)c3ccc(Br)s3)C2)n1 (stereo unspecified)	tim23-1 inh 55.0, tim10-1 inh 46.2 | tim10-1 conf 37.9 | tim23-1 conf 50.7
N/C(=N\OC(=O)c1cccs1)c1ccccc1	tim23-1 inh 71.1, TIM10 inh 69.8, tim10-1 inh 65.1 | tim10-1 conf 62.6 | TIM10 conf 36.0 | tim23-1 conf 67.2
COc1ccccc1NS(=O)(=O)c1ccc(O)c(NC(=S)NCC2CCCO2)c1 (stereo unspecified)	none
COc1ccc(-c2cc(=O)oc3c(C)c(O)ccc23)cc1	none
COc1cccc(/C=C2\SC(=S)N(CCCC(=O)N3CCCC3)C2=O)c1	tim23-1 inh 57.9, tim10-1 inh 41.9 | tim10-1 conf inactive | tim23-1 conf 51.4
CCn1c(Sc2ccc(N)cc2Cl)nc2ccccc21	tim23-1 inh 65.9, TIM10 inh 43.8, tim10-1 inh 47.1 | tim10-1 conf 49.6 | TIM10 conf 46.6 | tim23-1 conf 46.9
Cc1n[nH]c(C)c1Sc1ccccc1N=Cc1cc(Cl)cc([N+](=O)[O-])c1O	none
COc1cc(/C=N/NC(=O)Cc2ccc(Br)cc2)cc(OC)c1O	none (no result: PfHsp90 yeast 2)
N#CC(c1ccc(Cl)cc1)c1ccc2c(C(F)(F)F)cc(C(F)(F)F)nc2n1 (stereo unspecified)	tim23-1 inh 61.7, TIM10 inh 64.0, tim10-1 inh 71.2 | tim10-1 conf 48.5 | TIM10 conf 53.8 | tim23-1 conf 60.2
O=[N+]([O-])c1ccccc1S(=O)(=O)Nc1ccc(S(=O)(=O)Nc2nccs2)cc1	tim23-1 inh 63.4, TIM10 inh 51.4, tim10-1 inh 61.2 | tim10-1 conf 62.8 | TIM10 conf 54.4 | tim23-1 conf 56.0
Cc1occc1-c1nnc(-c2cc([N+](=O)[O-])cc([N+](=O)[O-])c2)o1	tim23-1 inh 82.6, PfHsp90 yeast 2 106.4, TIM10 inh 56.0, tim10-1 inh 73.4 | tim10-1 conf 68.8 | TIM10 conf 52.0 | tim23-1 conf 69.3
O=C(COc1ccc(Br)cc1Cl)NC(=O)NC1CCCC1	tim23-1 inh 56.0, tim10-1 inh 41.5 (no result: SKKanGAS inh) | tim10-1 conf 40.9 | tim23-1 conf 54.6
